The values below come from the OligoGym collection.
Further: reference of the scale not given here.

The first test has as its target TAAR8. In words: pooled miR-30 sensor sort-seq; sequence = guide strand. The note with it: shRNA.
Sequence TTATAGCTTGTTGTTTAGCTAT yielded a sensor-assay potency score (higher = more potent) of -0.98.
On the same count and under the same terms, the value for TAGCCTTTAAAACATCTCCACT was -0.818.
Sequence TCAATTAATATATCAACTGTAT gave a sensor-assay potency score (higher = more potent) of -0.769.
Sequence TAATATATCAACTGTATACGGT came in with a sensor-assay potency score (higher = more potent) of -0.194.
TCAGTAACCACAATGTACCTGT yielded a sensor-assay potency score (higher = more potent) of 0.327.
TATAGCTTGTTGTTTAGCTATA returned a sensor-assay potency score (higher = more potent) of -1.63.
TAATAAGCACTCCAACAGCAAA displayed a sensor-assay potency score (higher = more potent) of -1.57.

Another test concerns the target TAC4. Described as above. The settings on record: shRNA.
Regarding TGCAGCTGGAGCTGAATGCTGG, the sensor-assay potency score (higher = more potent) is -1.1.
TCTCTGCCTTTTTTTCTCCTTG came in with a sensor-assay potency score (higher = more potent) of -0.948.
As to TCTGTGAACAGGCTTCTCTTGC, the sensor-assay potency score (higher = more potent) is -0.505.
TTCCTCTCCACCATCACCTGCC displayed a sensor-assay potency score (higher = more potent) of 0.531.
In turn, TCATCCTCTCTGCCTTCTGTGA displayed a sensor-assay potency score (higher = more potent) of -1.57.
TTCTGTGAACAGGCTTCTCTTG displayed a sensor-assay potency score (higher = more potent) of -0.693.
Still for that read-out and setting: in the case of TATGCTTTTTTTCTCCTTGGCT it was -0.257; in that of TGCTTTTTTTCTCCTTGGCTGG, -1.36.
In the case of TGCTTCAGTGCTGAGTGTCTGT, the sensor-assay potency score (higher = more potent) is -0.405.
Sequence TCTGCCTTCTGTGAACAGGCTT yielded a sensor-assay potency score (higher = more potent) of -0.554.
On the same count and under the same terms, the value for TGAACAGGCTTCTCTTGCCCAG was -1.26; that for TTTTTTTCTCCTTGGCTGGATC was -1.14.

The next test concerns the target TACR1. Described as above. The note with it: shRNA.
Turning to TCGATCATGCACACGACTCTGC, the sensor-assay potency score (higher = more potent) is 0.106.
In the case of TTCGTCACTGTCCTCATTCTTT, the sensor-assay potency score (higher = more potent) was -0.603.
TGGTCTTGGAGTCACTTCGTGA displayed a sensor-assay potency score (higher = more potent) of -1.54.
For TAGTTCGTCACTGTCCTCATTC, the sensor-assay potency score (higher = more potent) was -0.77.
TAGATCAGCACAGTCACACAGA returned a sensor-assay potency score (higher = more potent) of -0.182.
In turn, TGACTTTGTACACACTGCCCTG returned a sensor-assay potency score (higher = more potent) of -1.2.
TTTCTCATAAATCTTGTTCGGA: the sensor-assay potency score (higher = more potent) was 0.392.
The same measure, in the same setting: in the case of TTGAGTAGTAGCCCTGGGGGAA it was -0.65; in that of TTCTCATAAATCTTGTTCGGAT, -0.905; in that of TAGGTGAAGTTCACCACTGTAT, -0.204.
Take TAGAACAGGCCGTAGTACCATT: the sensor-assay potency score (higher = more potent) was -1.05.
Turning to TCGTTGTGGACAGCATAGGTGA, the sensor-assay potency score (higher = more potent) is -1.11.

In another test the target is TAF3. The description is as above. The note with it: shRNA.
Regarding TAAACTTGTAGGGATCTGCCTC, the sensor-assay potency score (higher = more potent) is 0.187.
The sequence TTTGGGAGTAGTACACTCCGGG had a sensor-assay potency score (higher = more potent) of 0.0818.
Take AATAACACAACATCTAGCGTGT: the sensor-assay potency score (higher = more potent) came out at 0.896.
TTCTTGTTCGCACACTTGGGGC had a sensor-assay potency score (higher = more potent) of -1.41.
Regarding TTTATCTGCTACCACAGCCTTT, the sensor-assay potency score (higher = more potent) is -0.868.
As to TAACACAACATCTAGCGTGTCC, the sensor-assay potency score (higher = more potent) came to 0.323.
With TTTCACTTTATCCTTCTCCTTA, the sensor-assay potency score (higher = more potent) was determined as 0.0178.
TTGATTTTAAACTTGTAGGGAT returned a sensor-assay potency score (higher = more potent) of 0.554.
Consider TATCTTTATCTTTCTTGCCTTT, for which the sensor-assay potency score (higher = more potent) is -0.809.
